Assay outcomes (PubChem)
A selection: hits, their analogues and other compounds. The true share with any hit is near 12%.
KCC2 mod – KCC2 (human) Cl- transport modulation; B-score of Tl+ flux slope (higher = more flux/activation; lower = inhibition) at 10 µM; KCC2 cells, thallium flux FluoZin-2 fluorescence; AID 1456; hit rate 2.2% among 190,000;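 active = thallium flux slope and its plate-corrected score both differing from the plate sample mean at a set confidence after two filtering rounds, in either direction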;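 also: slope of fluorescence scaled to starting intensity during 10 to 20 s after thallium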
L major viab – Leishmania major promastigote growth inhibition. Leishmania major promastigotes, resazurin fluorescence viability. inhibition, % at 10 µM. hit rate 9% among 200,000. AID 1063; in the data active = inhibition above about 50%;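 also: promastigotes grown with compound for 44 hours at 28 °C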
Calpain2 inh – blocks pig calpain II enzyme activity. AID 1236. inhibition, % at 16 µM. purified calpain II, fluorogenic peptide substrate, 30 min. hit rate 0.37% among 220,000;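 active = inhibition above about 50%, limit read from the data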
WT yeast gro inh – growth inhibition of WT yeast, mitochondrial fusion screen | mitochondrial fusion phenotypic screen, WT strain | inhibition, % at 10 µM | hit rate 2.1% among 190,000 | AID 1362; in the data active = inhibition above about 58%; tested in S. cerevisiae
ROMK mod – modulates human ROMK potassium channel activity; P48048; Tet-inducible ROMK, thallium flux fluorescence; actives lie on both sides; B-score at 10 µM; hit rate 2% among 130,000; AID 1918;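 active = signal ratio slope over the read window, or its plate-corrected B-score, at least 3 SD from the plate mean, either direction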;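 also: B-score of the F/F0 ratio slope over 7 to 12 s after thallium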
Target sequence (P48048 whole entry, looked up): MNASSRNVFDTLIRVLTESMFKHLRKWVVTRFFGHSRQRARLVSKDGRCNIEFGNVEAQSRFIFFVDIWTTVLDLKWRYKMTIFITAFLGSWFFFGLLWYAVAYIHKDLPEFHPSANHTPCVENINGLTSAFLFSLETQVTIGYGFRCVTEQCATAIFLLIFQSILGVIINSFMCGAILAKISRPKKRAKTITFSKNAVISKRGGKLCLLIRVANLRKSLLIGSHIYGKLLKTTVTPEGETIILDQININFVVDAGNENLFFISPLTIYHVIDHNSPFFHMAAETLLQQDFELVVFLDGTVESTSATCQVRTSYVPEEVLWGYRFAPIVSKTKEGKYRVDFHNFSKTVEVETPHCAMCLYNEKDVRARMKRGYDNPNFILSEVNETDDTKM
Large screens that a line does not name were inactive.

CCCCCOc1ccc(Cl)cc1CN1CCOCC1	L major viab 80
CCN(CCNC(=O)C1CCN(S(=O)(=O)c2cccc3cccnc23)CC1)c1ccccc1	none (no result: ROMK mod)
C/C(=N\NC(N)=O)c1c(F)cccc1F	none (no result: L major viab, WT yeast gro inh, ROMK mod)
CCOC(=O)C1CCN(Cc2nc(-c3ccc(OC)c(OC)c3)no2)CC1	none (no result: KCC2 mod, ROMK mod)
CCC(=O)Nc1nnc(C(C)(C)C)s1	none (no result: ROMK mod)
CCOC(=O)c1c(C)n(C)c2cc(Br)c(OC)cc12	none
CCCOP(=O)(c1ccc(N(C)C)cc1)C(Nc1ccccc1)c1ccc(N(C)C)cc1 (stereo not given)	none (no result: ROMK mod)
O=C(COc1ccc(Br)cc1Cl)NC(=O)Nc1ccc2c(c1)OCCO2	none
Fc1ccccc1-c1nc(N2CCCCC2)c2ccccc2n1	none
O=C(c1ccccc1F)N(Cc1ccc2c(c1)OCO2)Cc1cc2cc3c(cc2n2nnnc12)OCO3	L major viab 87.5 (no result: ROMK mod)
O=C(N/N=C/c1ccc([N+](=O)[O-])s1)c1cccc(Br)c1	L major viab 100
CC1=CC(=Nc2c(C)n(C)n(-c3ccccc3)c2=O)C=C(C)C1=O	L major viab 72.1 (no result: ROMK mod)
CS(=O)(=O)NC1c2cccc3cccc(c23)C1N1CCOCC1 (stereo not given)	none
O=C(NC12CC3CC(CC(C3)C1)C2)c1ccccc1O	L major viab 50 (no result: ROMK mod)
CCc1ccccc1NC(=S)NC1CC2CCCC(C1)N2Cc1cccs1 (stereo not given)	L major viab 79 (no result: ROMK mod)
CCS(=O)(=O)Nc1ccc(C2=NN(C(=O)c3ccco3)C(c3ccc(C)cc3)C2)cc1 (stereo not given)	L major viab 74 (no result: KCC2 mod, ROMK mod)
O=C(NCc1ccccc1Cl)c1ccccc1CCc1ccccc1	L major viab 54
Cc1nc2ccccc2nc1SCC(=O)N1CCC(C)CC1	none (no result: KCC2 mod, ROMK mod)
O=C(C1=C[C@@H](c2ccc(Br)cc2)C[C@@H](OCc2ccc(CO)cc2)O1)N1CCN(Cc2ccccc2)CC1	none (no result: ROMK mod)
Cc1[nH][nH]c(=O)c1C(c1ccc(-c2ccc(Cl)cc2Cl)o1)c1c(C)[nH][nH]c1=O	L major viab 100
CCN(CC)c1ccc(NC(=O)CSc2nc3ccccc3c(=O)n2-c2cc(S(=O)(=O)N(C)C)ccc2C)cc1	L major viab 99
Cc1cc(-c2nnc(-c3cccc(Cl)c3)o2)no1	none (no result: L major viab, WT yeast gro inh, ROMK mod)
O=C(NCc1ccccc1)C1=C[C@@H](c2csc3ccccc23)C[C@@H](OCc2ccc(CO)cc2)O1	L major viab 74 (no result: ROMK mod)
O=C1NC(=S)CN1c1ccccc1	none (no result: L major viab, WT yeast gro inh)
COc1ccc(-n2nccc2-c2nn(-c3cccc(OC)c3)c(=O)n(C)c2=O)cc1	none (no result: KCC2 mod)
Cc1ccc(S(=O)(=O)NNC(=O)c2cc3cc4ccccc4nc3s2)cc1	L major viab 92 (no result: KCC2 mod, ROMK mod)
CCCN1CCN(C(=O)Cn2cnc3ccc(S(=O)(=O)N4CCC(C)CC4)cc3c2=O)CC1	L major viab 93
Cc1ccc2c(c1)nnn2C1CCN(CC(=O)N(c2ccccc2)c2ccccc2)CC1	none (no result: L major viab, WT yeast gro inh, ROMK mod)
CN(NS(C)(=O)=O)c1c(C#N)c(C(F)(F)F)nn1C	none
COc1ccc(-c2c3c([nH]c(=S)c2C#N)CCC3)cc1	KCC2 mod 5
CC(=O)N(C)c1ccc(OCC(O)Cn2c3ccc(Cl)cc3c3cc(Cl)ccc32)cc1 (stereo not given)	WT yeast gro inh 77 (no result: ROMK mod)
Cn1c(=O)c2c(nc(CN3CCc4ccccc4C3)n2Cc2cccc(Cl)c2)n(C)c1=O	L major viab 56 (no result: ROMK mod)
COc1cc(CNCCN2CCOCC2)ccc1OCc1cccc(Cl)c1	L major viab 95
COc1cc(OC)cc(C(=O)NNC(=O)c2ccccn2)c1	L major viab 93 (no result: ROMK mod)
COc1ccc(CCNC(=O)Cn2c([N+](=O)[O-])cnc2C)cc1OC	none
Cc1ccc(S(=O)(=O)N2CCCC2C(=O)Oc2ccccc2)cc1 (stereo not given)	none (no result: ROMK mod)
COc1cccc(-c2cc(C(F)(F)F)n3nc(C(=O)N4CCCCC4c4cccnc4)cc3n2)c1 (stereo not given)	L major viab 89
CCOc1c(Cl)cc(CNCC(C)C)cc1Cl	L major viab 68
CC(C)C(NC(=O)OCc1ccccc1)C(=O)NCc1ccc(C(=O)O)cc1 (stereo not given)	none
COc1ccc2c(C)cc(SCC(=O)N3CCOCC3)nc2c1	none (no result: KCC2 mod)
CCOc1ccc(N2C(=O)CN(CC(=O)OC)C2=S)cc1	none
COc1ccc(C(=O)Nc2nc3ccccc3s2)cc1OC	L major viab 69, WT yeast gro inh 68
Cc1cc(C)c(C#N)c(N2CCN(CCOc3ccc(Cl)cc3)CC2)n1	WT yeast gro inh 65.2 (no result: ROMK mod)
O=C(Cc1ccc(Cl)cc1)Nc1ccc2c(c1)C(=O)NC2=O	none
Cc1nn(C(C)(C)C)c(OC(=O)c2ccc3c(c2)OCO3)c1Sc1ccccc1	WT yeast gro inh 75 (no result: ROMK mod)
c1ccc2c(c1)oc1c(NCCCn3ccnc3)ncnc12	L major viab 94 (no result: KCC2 mod, ROMK mod)
Cc1ccc(C)c(NC(=O)c2cc(-c3cccnc3)nc3ccccc23)c1	none
COC(=O)c1cc(NC(=O)CC2SC(=Nc3ccccc3)N(CCc3c[nH]c4ccccc34)C2=O)cc(C(=O)OC)c1 (stereo not given)	L major viab 99.2
Cc1ccc2c(c1)S/C(=C/c1ccc[n+](C)c1)N2CCO	L major viab 70
CN1C(=O)/C(=C/c2ccccc2OCc2cccc(F)c2)N(C)C1=S	L major viab 80
CN(Cc1ccon1)C(=O)CC1C(=O)NCCN1CC1CCCCC1 (stereo not given)	none (no result: KCC2 mod)
COc1cc(/C=C(\C#N)c2nc3ccc(C)cc3[nH]2)cc([N+](=O)[O-])c1O	none (no result: KCC2 mod)
Nc1nc(SCC(=O)Nc2ccc(Oc3ccccc3)cc2)n[nH]1	none
CC(C)C(NS(=O)(=O)c1ccc2c(c1)oc(=O)n2C)C(=O)N1CCN(Cc2ccccc2)CC1 (stereo not given)	none (no result: KCC2 mod, ROMK mod)
CCc1cc2c(cc3c(=O)n(CC(=O)NCCCN4CC(C)CC(C)C4)ncn32)s1 (stereo not given)	L major viab 84 (no result: ROMK mod)
CCCOc1ccc(CN2CCOCC2)cc1OC	none (no result: L major viab, WT yeast gro inh, ROMK mod)
CN1CCN(C(=S)c2ccc(Br)cc2)CC1	L major viab 85 (no result: ROMK mod)
CCOc1cc(-c2cc(-c3ccc(C)cc3)nc(N)c2C#N)ccc1O	none (no result: KCC2 mod)
COc1ccc(OC)c(C(C)NC(=O)Nc2ccccc2)c1 (stereo not given)	none
O=C(/C(=C\c1ccccc1)c1nc2ccccc2[nH]1)c1ccc(Cl)cc1	L major viab 100 (no result: ROMK mod)
O=[N+]([O-])c1cc(C(F)(F)F)ccc1N1CCN(S(=O)(=O)c2ccc3ccccc3c2)CC1	none (no result: ROMK mod)
COc1cccc(CN2CCN(Cc3ccc4c(c3)OCCO4)CC2CCO)c1 (stereo not given)	L major viab 69.7
Cc1ccc(S(=O)(=O)N2CCCCC2)cc1NC(=O)C1CCCO1 (stereo not given)	none
Cc1cc(C)c(C)c(OCCOCCNCc2ccccc2)c1	L major viab 77
CCOc1cc(CNCc2ccncc2)cc(Br)c1OCc1ccc(F)cc1	L major viab 93 (no result: KCC2 mod, ROMK mod)
O=C(CCN1C(=O)c2cccc3cccc(c23)C1=O)N1CCN(Cc2ccc3c(c2)OCO3)CC1	none (no result: KCC2 mod)
CC(=O)c1sc(N/N=C\c2cccc(Br)c2)nc1C	none
COc1ccc(NC(=S)Nc2cccc3cnccc23)cc1	none (no result: ROMK mod)
CCCN1C2CCCC1CC(NC(=S)Nc1cccc(C)c1C)C2 (stereo not given)	none (no result: KCC2 mod, L major viab, WT yeast gro inh, ROMK mod)
Cc1ccc(-n2c(C)n[nH]c2=S)cc1C	none (no result: ROMK mod)
COc1ccc(N=C2SC(CC(=O)Nc3ccccc3)C(=O)N2CC2CCCO2)cc1 (stereo not given)	L major viab 63.4 (no result: KCC2 mod)
